Hits are enriched below; roughly 3.2% of the tested compounds scored in any of these assays.
ClpP mod: qHTS Assay for Activators of ClpP; ATP-dependent Clp protease proteolytic subunit (Bacillus subtilis (strain 168)), P80244; purified B. subtilis ClpP, FRET peptide cleavage, 20 min; Potency, µM (series often up to 57.5 µM); 340,000 compounds, 1.9% hits; AID 651965, 2013; active = well fitted falling curve with a large enough effect; inconclusive = small, poorly fitted or top-dose-only effect; inactive = no such curve, though single readings can be large or run the other way; note: the source files actives as falling curves though it sought activators and does not explain the sign; nearly all actives have a fitted effect of over 65% in size
Target sequence (P80244 whole entry, looked up): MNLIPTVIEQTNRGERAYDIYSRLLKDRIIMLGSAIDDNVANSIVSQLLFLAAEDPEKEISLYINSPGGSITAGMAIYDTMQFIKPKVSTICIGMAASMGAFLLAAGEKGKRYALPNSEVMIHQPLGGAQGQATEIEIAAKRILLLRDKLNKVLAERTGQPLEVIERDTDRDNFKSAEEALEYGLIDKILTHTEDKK
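ClpP 10 microg/mL final, pH 8 Tris/KCl buffer with BSA, glycerol, Tween-20; compound pinned in; FRET-FV substrate; RT 20 min; Ex320/Em430; ΔFRET vs ADEP 5.8 microM, DMSO, no enzyme.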
GLP1R cytotox: cytotoxic in the GLP-1 receptor inverse agonist counter-screen; Potency, µM (series often up to 38.3 µM), actives largely listed as inhibitors; 410,000 compounds, 0.13% hits; HEK293 cAMP-luciferase reporter cells, luminescence, 24 h;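 note: loss of luciferase light is scored as toxicity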
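Quantitative HTS format, 1536 wells, 200 cells/uL seeded. Compounds: 23 nL, 24 h, 37 °C. Detection: luciferase reagent, luminescence at 12 min RT; decreased signal taken as cytotoxic.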
GLP-1R agonist: activates the human GLP-1 receptor | P43220 | HEK293 GLP-1R CRE-luciferase, luminescence, 4-6 h; cells express a hypersensitive GLP-1R form | Potency, µM (highest dose often 45.6 µM), usual class: activators | 380,000 compounds, 0.007% hits | AID 624172
Target sequence (P43220 whole entry, looked up): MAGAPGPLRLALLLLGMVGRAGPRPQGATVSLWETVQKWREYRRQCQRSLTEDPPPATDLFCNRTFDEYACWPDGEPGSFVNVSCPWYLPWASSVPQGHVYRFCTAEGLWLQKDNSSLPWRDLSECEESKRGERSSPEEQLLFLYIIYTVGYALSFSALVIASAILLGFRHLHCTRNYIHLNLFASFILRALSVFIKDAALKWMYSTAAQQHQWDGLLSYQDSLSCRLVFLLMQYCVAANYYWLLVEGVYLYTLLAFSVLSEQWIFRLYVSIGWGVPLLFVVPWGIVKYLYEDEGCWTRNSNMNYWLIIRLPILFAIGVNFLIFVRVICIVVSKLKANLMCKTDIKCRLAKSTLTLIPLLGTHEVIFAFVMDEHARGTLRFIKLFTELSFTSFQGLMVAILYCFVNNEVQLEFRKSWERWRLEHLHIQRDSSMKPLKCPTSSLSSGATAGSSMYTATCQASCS
GLP1R inv ag: GLP-1 receptor (human) inverse agonism; HEK293 GLP-1R CRE-luciferase, luminescence, 24 h; GLP-1R form is constitutively active; Potency, µM (doses to about 38.3 µM), most hits filed as inhibitors; 410,000 compounds, 1.6% hits; P43220; note: nearly all actives have a fitted effect of over 55% in size
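Inverse agonists were sought by their lowering of basal cAMP reporter luciferase output in HEK293 cells stably carrying constitutively active human GLP-1R, after 24 h compound treatment.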
Large screens that a line does not name were inactive. Unless noted, calls come from the whole dose curve; as a rule, active = well fitted curve in the direction sought with a large enough effect; inconclusive = small, poorly fitted or top-dose-only effect, or another doubt; inactive = no such curve, though single readings can be large; an effect the other way counts as inactive or inconclusive.

COc1ccc(CCC(=O)NCCc2csc(-c3ccc(F)cc3)n2)cc1	GLP1R inv ag inconclusive (no result: GLP-1R agonist)
COCCN1CCCC(CNCc2cn(C)nc2-c2ccc(Oc3ccccc3)cc2)C1 (centres undefined)	GLP1R cytotox inconclusive, GLP1R inv ag inconclusive
Cc1cc(C)c(OCC(=O)Nc2ccc(NC(=O)c3ccco3)cc2)c([N+](=O)[O-])c1	ClpP mod 32µM
Cc1ccc(S(=O)(=O)c2c(N)n(CC3CCOC3)c3nc4ccccc4nc23)cc1 (centres undefined)	ClpP mod 12.6µM, GLP1R inv ag inconclusive
Cc1c(-c2ccc(Cl)cc2)c(=O)oc2ccc(OC(=O)N3CCOCC3)cc12	ClpP mod inconclusive, GLP1R inv ag inconclusive (no result: GLP-1R agonist)
COc1cccc(C(=O)N2CCC(C(=O)Nc3cccc(Cl)c3)CC2)c1	GLP1R inv ag inconclusive (no result: GLP-1R agonist)
CC(=O)CC/C=C(\C)CC/C=C(/C)CC/C=C(\C)CCC=C(C)C	none (no result: ClpP mod, GLP1R cytotox, GLP1R inv ag)
CCC(Oc1ccc(F)cc1)C(=O)Nc1nc2c(s1)CCCC2 (centres undefined)	GLP1R inv ag inconclusive (no result: GLP-1R agonist)
O=C(CSc1ccc2c(c1)OCCO2)NCCc1ccc(Cl)cc1Cl	GLP1R inv ag 11.2µM
O=C(COc1ccc(Cl)cc1Br)NC(=O)NC1CCCC1	GLP1R inv ag 10µM
CCc1cnc2c(c1SCc1ccccc1C)c(=O)n(C)c(=O)n2C	none (no result: GLP-1R agonist)
CCOc1ccc(NC(=O)c2nc(S(=O)(=O)Cc3ccccc3F)ncc2Cl)cc1	GLP1R cytotox inconclusive, GLP1R inv ag 11.2µM (no result: GLP-1R agonist)
COc1ccc2cc3cc(C(=O)NCCc4ccccc4)sc3nc2c1Cl	none (no result: GLP-1R agonist)
COc1ccc(Cl)cc1N(C)C(=O)C(=O)Nc1ccc2nc3n(c(=O)c2c1)CCCCC3	none (no result: GLP-1R agonist)
CCOP(=O)(c1ccccc1)c1nc(-c2ccccc2Cl)oc1N1CCCCC1 (centres undefined)	ClpP mod 20µM, GLP1R inv ag inconclusive
Cc1ccc(C=Nc2ccccc2C(N)=O)o1	none
CCOc1cc(CNCc2cccs2)cc(Br)c1OCC	GLP1R inv ag 10µM
O=C(CSc1nc2c([nH]c3ccccc32)c(=O)n1-c1cccc(Cl)c1)N1CCCC1	none
CC1=C(c2ccc(Cl)cc2)S(=O)(=O)NC1=NCc1ccc(C)cc1	none (no result: GLP-1R agonist)
Cc1cc2c(c(N)n1)c(=O)oc1ccccc12	ClpP mod 39.8µM
Cc1ccc(-c2cc3nc4c(c(=O)n3[nH]2)CCCC4)cc1	ClpP mod inconclusive
Cc1ccc(S(=O)(=O)NC(CC(=O)NC2CCCC2)c2ccco2)cc1 (centres undefined)	ClpP mod 28µM
COc1ccc(Cn2c(SCc3ccc(C(=O)NCc4ccccc4F)cc3)nc3cccnc32)cc1	ClpP mod 32µM (no result: GLP-1R agonist)
COc1ccc(-c2nc(CCNC(=O)c3cccs3)cs2)cc1OC	ClpP mod 28µM (no result: GLP-1R agonist)
Cc1n[nH]c(C)c1S(=O)(=O)N(CC(=O)Nc1ccc(C(F)(F)F)cc1)c1ccc(C(C)C)cc1	GLP1R inv ag 10µM (no result: GLP-1R agonist)
COC(=O)c1ccc(NC(=O)CN(C)S(=O)(=O)c2ccc3c(c2)CCCC(=O)N3)cc1	none
CC(OCC(O)CN(C)Cc1nc2ccccc2c(=O)[nH]1)c1ccc(Cl)cc1 (centres undefined)	GLP1R inv ag 10µM
COC(=O)c1cn(NC(=O)c2ccc(OC)c(OC)c2)c(=O)c2ccccc12	none
Cc1nc(N2CCC(C)CC2)c2nnn(Cc3ccccc3)c2n1	GLP1R inv ag 10µM
N#CC(c1ccc([N+](=O)[O-])cc1)C(CC(=O)c1ccccc1)c1ccccc1 (centres undefined)	GLP1R inv ag 11.2µM (no result: ClpP mod)
COc1ccc(-c2cc3nc(C)cc(N4CC(C)CC(C)C4)n3n2)cc1 (centres undefined)	ClpP mod 39.8µM
CCC1=NN(C(=O)c2ccc([N+](=O)[O-])cc2)C(O)(c2ccccc2)C1 (centres undefined)	GLP1R cytotox inconclusive, GLP1R inv ag 0.794µM (no result: ClpP mod)
Cc1ccc(CNC(=O)C2CCN(Cc3nc(-c4cccc(Br)c4)oc3C)CC2)cc1	none (no result: GLP-1R agonist)
COc1ccc(-c2cc(C(=O)Oc3ccccc3)c3cc(C)ccc3n2)cc1	GLP1R inv ag inconclusive (no result: GLP-1R agonist)
COc1ccc2[nH]c(C(=O)O)c(CCC(=O)O)c2c1	ClpP mod 20µM
Cc1oc(-c2ccccc2Cl)nc1Cn1c(SCc2cccc(F)c2)nc2cccnc21	GLP1R inv ag inconclusive (no result: GLP-1R agonist)
Cc1ccsc1CN(C(=O)COc1cccc(C)c1C)C1CCS(=O)(=O)C1 (centres undefined)	GLP1R inv ag inconclusive (no result: GLP-1R agonist)
C(#Cc1ccc(C#CCN2CCCC2)cc1)CN1CCCC1	GLP1R cytotox inconclusive, GLP1R inv ag 3.5µM
Nc1nc2c(ncn2[C@H]2C[C@H](O)[C@@H](CO)O2)c(=O)[nH]1	none
COc1cccc(C2CC(=O)N(c3ccc(F)cc3)C3=C2C(=O)OC3)c1OC (centres undefined)	none (no result: GLP-1R agonist)
COc1cc2cc(CN(CCN3CCOCC3)C(=O)Nc3ccc(F)cc3)c(=O)[nH]c2cc1OC	none
Cc1ccc(O)c(CC(C)C)n1	ClpP mod 3.5µM
COc1ccc(C(=O)C2CCN(CC(=O)NCc3ccccc3)CC2)cc1	none
COc1ccccc1N1CCN(C(=O)c2c3c(nc4ccccc24)C(=O)N(C2CCCCC2)C3)CC1	none (no result: GLP-1R agonist)
COc1ccccc1N1CCN(C(=O)CSc2nc3ccccc3nc2Cc2ccc(C)cc2)CC1	GLP1R inv ag inconclusive (no result: GLP-1R agonist)
CCN(CC)S(=O)(=O)c1ccc2c(c1)nc(CN(C)C(=O)Nc1ccc(F)cc1)n2C	none (no result: GLP-1R agonist)
O=C(CS(=O)(=O)c1cccc2nsnc12)Nc1ccccc1	none
COc1cccc(C=Nc2ccccc2C(=O)Nc2nccs2)c1OC	ClpP mod 32µM
Cc1ccc2c(Cl)c(C)c(N3CCCCC3)nc2n1	GLP1R cytotox inconclusive, GLP1R inv ag 7.08µM
Cc1nc(-n2nc(C)c(Cc3ccccc3Cl)c2C)sc1C(=O)Nc1ccccc1F	none (no result: GLP-1R agonist)
COc1cc(Cn2c3ccc(NC(=O)CCc4ccccc4)cc3c(=O)n2C)ccc1F	GLP1R cytotox inconclusive, GLP1R inv ag 2.24µM
O=C(Nc1cccnc1)c1sc(Nc2ccccc2F)nc1-c1ccccc1	ClpP mod 18µM
COc1ccc(-c2noc(CSc3nnc(C)n3-c3ccc(F)cc3)n2)cc1	none (no result: GLP-1R agonist)
O=C(CCCCCN1C(=O)c2ccccc2C1=O)NCc1ccco1	ClpP mod 18µM

Source: PubChem BioAssay
